Measurements published in PubChem BioAssay (NCATS).
Inconclusive results are not listed. Unless noted, the call rests on the fitted dose curve; in most records, active means well fitted curve in either direction with a large enough effect (not every such curve was filed as active); inconclusive means small, poorly fitted or top-dose-only effect, or another doubt; inactive means flat fitted curve, though single readings scatter.

Experiments:
[1] = NFAT Signaling Pathway (AID 444); details: Jurkat NFAT-bla M1, carbachol, beta-lactamase ratio, 5 h; at 17.2 µM (top of the series) unless noted;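 further: carbachol stimulus at about its EC50 of 1 µM final; on the % scale 0 is the no-effect control and ±100 the full control effect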
Method in brief: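 Jurkat cells with NFAT-driven β-lactamase reporter and co-expressed M1 receptor, stimulated with carbachol (final 1 uM, ~EC50), compound titration, 5 h at 37 °C. CCF4 loaded 1 h at RT; 460/530 nm ratio gave %activity and AC50.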

[2] = Stat Signaling Pathway (AID 446); details: ME-180 SIE beta-lactamase reporter, IL-6 stimulated, 5 h; at 17.2 µM (top of the series) unless noted;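 further: ME-180 cervical cancer cells given 40 pM IL-6 alongside compound; SIE-controlled beta-lactamase reporter measured as 460/530 nm FRET emission ratio; on the % scale 0 is the no-effect control and ±100 the full control effect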
Method in brief: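 Reporter line: ME-180 cervical carcinoma, SIE-beta-lactamase. Treatment: compound with 40 pM IL-6, 5 hrs, 37 C, in low-serum OPTI-MEM with 10 mM HEPES pH 7.3. Detection: 460/530 nm fluorescence.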

[3] = target: Glucocorticoid receptor (Homo sapiens) (UniProt P04150); test: GR-GFP Redistribution (AID 450;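 active means compounds whose dose series gives a full or clear partial fitted curve of increased nuclear translocation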; further: potency means the concentration at half of the fitted maximal effect)
[4] = qHTS Assay for Identification of Small Molecule Agonists for Hypoxia Response Element Signaling Pathway (AID 914; active means well fitted activation curve with a large enough effect in the signal ratio, with a control signal flat, not every such curve was filed as active; the % refers to the signal ratio; further: % of control where 0% means no effect); details: ME-180 (cervical carcinoma) HRE-bla reporter, beta-lactamase ratio, CoCl2, 17 h; activation: hits give high values
Method in brief: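 qHTS titration; ME-180 HRE-bla cells; EC50 CoCl2 co-treatment, 17 h at 37 degrees Celsius; CCF4 dye, ex 405nm, em 460nm and 530nm; %Activity from ratio; AC50.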

Chain of Glucocorticoid receptor (Homo sapiens) (P04150 whole entry, looked up): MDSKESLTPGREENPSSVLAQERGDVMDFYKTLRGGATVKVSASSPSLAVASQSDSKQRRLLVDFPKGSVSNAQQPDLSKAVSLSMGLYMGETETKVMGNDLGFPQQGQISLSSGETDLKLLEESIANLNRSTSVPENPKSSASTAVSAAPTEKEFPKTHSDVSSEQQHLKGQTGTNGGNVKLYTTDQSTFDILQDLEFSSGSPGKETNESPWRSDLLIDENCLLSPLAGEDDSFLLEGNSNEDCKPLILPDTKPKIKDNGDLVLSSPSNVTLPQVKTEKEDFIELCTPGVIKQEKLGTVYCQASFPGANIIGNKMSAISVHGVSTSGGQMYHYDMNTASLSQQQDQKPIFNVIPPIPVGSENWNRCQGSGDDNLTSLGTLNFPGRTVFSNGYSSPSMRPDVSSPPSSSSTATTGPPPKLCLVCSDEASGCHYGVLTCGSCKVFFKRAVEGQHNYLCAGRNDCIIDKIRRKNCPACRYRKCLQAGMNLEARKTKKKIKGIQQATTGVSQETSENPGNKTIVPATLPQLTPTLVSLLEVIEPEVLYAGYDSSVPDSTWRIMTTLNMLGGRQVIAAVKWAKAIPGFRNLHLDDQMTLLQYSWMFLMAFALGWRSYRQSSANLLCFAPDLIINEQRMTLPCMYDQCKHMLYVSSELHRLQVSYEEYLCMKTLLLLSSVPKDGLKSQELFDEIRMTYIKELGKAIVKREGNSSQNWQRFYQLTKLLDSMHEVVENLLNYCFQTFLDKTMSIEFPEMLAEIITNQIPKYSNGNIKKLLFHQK

C=C(C)CC1N(c2cccc(OC)c2)C(=O)[C@@H]2C(C(=O)O)[C@H]3C=C[C@@]12O3 (stereo partly specified)
inactive: activity change, negative = inhibition [1] 5.5% | activity, negative = inhibition [2] 3.15% | Potency [3] > 20.6 µM

OC1(C2(O)CC(c3ccccc3)ON2)CCCCC1 (stereo unspecified)
inactive: activity change, negative = inhibition [1] -7.93% | activity, negative = inhibition [2] -6.74% | Potency [3] > 20.6 µM | activation [4] -4.48%

COc1ccc(NC(=O)CSC2=C(C#N)C(c3ccco3)C3=C(CCCC3=O)N2)c(OC)c1 (stereo unspecified)
inactive: activity change, negative = inhibition [1] -6.5% | activity, negative = inhibition [2] -8.16% | Potency [3] > 20.6 µM | activation [4] -27.4%
